Measured values published in the supplement of paper PMC6555819.

Each sequence was assayed on PPARa:RXRa (NR concentration 270 nM, RXRa partner concentration 90 nM) (assay: PBM binding z-score (relative to random genomic background probes); higher = stronger binding; sequences stand for … in GC…GCGATTGACAGCGTAGAATGAAGG).
Outline: (§1)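 Scanned fluorescence from custom Agilent 4×180K protein-binding microarrays was regression-normalized. Binding z-scores use random background probes as reference. Ligand-free nuclear receptor dimers were incubated on the arrays for 1 h and detected with antibodies against each partner (one per run).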

Sequence	PBM binding z-score
CTATGTAGGTTAAGGGGGTTATTCAGTTTGAAAG	5.34
TCGAGTAGGTTACGGAGGCATTCAGGGATGAAGA	1.57
CTATGTAGGTTAAGCGGGTCATTCAGTTTGAAAG	4.84
CGATGTAGGTTAAGGGGGTCATTCAGTTTGAAAG	5.85
CTATGTAGGTTAAGGGGGCCATTCAGTTTGAAAG	4.65
CTATGCAGGTTAAGGGGGTCATTCAGTTTGAAAG	5.63
TCGAGTAGGTTACTGGGGCATTCAGGGATGAAGA	3.51
CCGACTAGGTTACGAGGGGGCATTCAGTGCGAAT	3.16
CCGAGTAGGTTACGAGGGGGCATTCGGTGCGAAT	3.53
TCGAGTAGGTTACGGGGGCATTCAGGGATGAAGA	4.38
TCGAGTAGGTTACGGGGGCATTAAGGGATGAAGA	4.16
CAATGTAGGTTAAGGGGGTCATTCAGTTTGAAAG	6.05
CTATGTAGGTTAATGGGGTCATTCAGTTTGAAAG	6.23
CCGAGTAGGTTACGAGGCGGCATTCAGTGCGAAT	1.06
CCGAGTAGGTTACGAGGGCGCATTCAGTGCGAAT	1.72
CTATGTAGGTGAAGGGGGTCATTCAGTTTGAAAG	6.36
TCTAGTAGGTTACGGGGGCATTCAGGGATGAAGA	4.95
CCGAGTAAGTTACGAGGGGGCATTCAGTGCGAAT	1.99
CTATGTAGGGTAAGGGGGTCATTCAGTTTGAAAG	6.11
CTATGTAGGTTAAAGGGGTCATTCAGTTTGAAAG	6.43

Sequence	PBM binding z-score
CTCTGTAGGTTAAGGGGGTCATTCAGTTTGAAAG	5.68
TCGAGTAGGTTACGGGGGCATTGAGGGATGAAGA	4.31
CCGAGTAGGTAACGAGGGGGCATTCAGTGCGAAT	2.83
CTATTTAGGTTAAGGGGGTCATTCAGTTTGAAAG	5.72
CTATGTAGGTTCAGGGGGTCATTCAGTTTGAAAG	5.86
TCGAGTAGGTTACGGGCGCATTCAGGGATGAAGA	1.4
CTATGTACGTTAAGGGGGTCATTCAGTTTGAAAG	5.53
CCGAGTAGGTTCCGAGGGGGCATTCAGTGCGAAT	2.04
CTATGTAGGTTAAGGGGGTCATTTAGTTTGAAAG	5.83
CCGATTAGGTTACGAGGGGGCATTCAGTGCGAAT	3.29
CTATGTAGGTTAACGGGGTCATTCAGTTTGAAAG	6.19
TCGAGTAGGTTACGGGGGCATCCAGGGATGAAGA	4.35
CCGAGTAGGTTATGAGGGGGCATTCAGTGCGAAT	3.29
CCGAGTAGGTCACGAGGGGGCATTCAGTGCGAAT	5.66
TCGAGTAGGTTACGCGGGCATTCAGGGATGAAGA	1.49
CCGCGTAGGTTACGAGGGGGCATTCAGTGCGAAT	3.17
CTATGTAGGTTAAGGGGTTCATTCAGTTTGAAAG	4.75
CCGAGTAGGTTACGATGGGGCATTCAGTGCGAAT	1.42
TCGAGTAGGTTACGGGGTCATTCAGGGATGAAGA	6.21

These sequences were tested on PPARg:RXRa (NR concentration 180 nM, RXRa partner concentration 90 nM) in the same assay as above.
Outline: as §1

Sequence	PBM binding z-score
CTATGTAGGTTAAGGGGGTTATTCAGTTTGAAAG	7.83
TCGAGTAGGTTACGGAGGCATTCAGGGATGAAGA	1.39
CTATGTAGGTTAAGCGGGTCATTCAGTTTGAAAG	5.97
CGATGTAGGTTAAGGGGGTCATTCAGTTTGAAAG	8.23
CTATGTAGGTTAAGGGGGCCATTCAGTTTGAAAG	7
CTATGCAGGTTAAGGGGGTCATTCAGTTTGAAAG	5.77
TCGAGTAGGTTACTGGGGCATTCAGGGATGAAGA	4.99
CCGACTAGGTTACGAGGGGGCATTCAGTGCGAAT	2.68
CCGAGTAGGTTACGAGGGGGCATTCGGTGCGAAT	2.41
TCGAGTAGGTTACGGGGGCATTCAGGGATGAAGA	5.95
TCGAGTAGGTTACGGGGGCATTAAGGGATGAAGA	6.03
CAATGTAGGTTAAGGGGGTCATTCAGTTTGAAAG	8.91
CTATGTAGGTTAATGGGGTCATTCAGTTTGAAAG	7.9
CCGAGTAGGTTACGAGGCGGCATTCAGTGCGAAT	0.984
CCGAGTAGGTTACGAGGGCGCATTCAGTGCGAAT	2.6
TCTAGTAGGTTACGGGGGCATTCAGGGATGAAGA	8
CCGAGTAAGTTACGAGGGGGCATTCAGTGCGAAT	-0.0159
CTATGTAGGGTAAGGGGGTCATTCAGTTTGAAAG	8.15
CTATGTAGGTTAAAGGGGTCATTCAGTTTGAAAG	9.57

Sequence	PBM binding z-score
CTCTGTAGGTTAAGGGGGTCATTCAGTTTGAAAG	6.59
TCGAGTAGGTTACGGGGGCATTGAGGGATGAAGA	6.35
CCGAGTAGGTAACGAGGGGGCATTCAGTGCGAAT	1.05
CTATTTAGGTTAAGGGGGTCATTCAGTTTGAAAG	7.22
CTATGTAGGTTCAGGGGGTCATTCAGTTTGAAAG	5.72
TCGAGTAGGTTACGGGCGCATTCAGGGATGAAGA	1.17
CTATGTACGTTAAGGGGGTCATTCAGTTTGAAAG	3.31
CCGAGTAGGTTCCGAGGGGGCATTCAGTGCGAAT	-0.00423
CTATGTAGGTTAAGGGGGTCATTTAGTTTGAAAG	8.48
CCGATTAGGTTACGAGGGGGCATTCAGTGCGAAT	1.45
CTATGTAGGTTAACGGGGTCATTCAGTTTGAAAG	7.77
TCGAGTAGGTTACGGGGGCATCCAGGGATGAAGA	6.04
CCGAGTAGGTTATGAGGGGGCATTCAGTGCGAAT	1.69
CCGAGTAGGTCACGAGGGGGCATTCAGTGCGAAT	7.8
TCGAGTAGGTTACGCGGGCATTCAGGGATGAAGA	1.38
CCGCGTAGGTTACGAGGGGGCATTCAGTGCGAAT	0.847
CTATGTAGGTTAAGGGGTTCATTCAGTTTGAAAG	7.11
CCGAGTAGGTTACGATGGGGCATTCAGTGCGAAT	0.775
TCGAGTAGGTTACGGGGTCATTCAGGGATGAAGA	8.14
